Activity calls are given as the source filed them.
How the values were obtained:
[1] = test system: Plasmodium falciparum Sir2 (PF13_0152, Sir2A); assay: pfSir2 binders on small-molecule microarrays, primary screen, biochemical, small-molecule microarray, 635 nm fluorescence (AID 1098); details: small-molecule microarray binding, fluorescence 635 nm; higher = more signal;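 also: score merges spot fluorescence intensity with its signal-to-noise ratio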
[2] = small-molecule microarray binders of probe aDKK1, primary screen, biochemical, biotinylated probe, 635/667 nm fluorescence (AID 1099); details: higher = more signal;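 also: score merges 667nm spot fluorescence with signal to noise across triplicate slides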
[3] = small-molecule microarray binders of probe aCHRDL2, primary screen, biochemical, biotinylated probe, 635/667 nm fluorescence (AID 1100); details: higher = more signal
[4] = splicing luciferase reporter signal modulators, primary screen, spliceosome inhibition project, cell-based, HEK293, splice +/- reporter (AID 1101); details: luminescence, 24 h, higher = more signal, called active from +8 up or from −8 down;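 also: HEK293 cells carrying a splicing-competent luciferase reporter gene; test concentration not given here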
[5] = molecular target: Fibroblast growth factor 10 (Homo sapiens) (UniProt O15520); assay: FGF10 binders on small-molecule microarrays, primary screen, biochemical, small-molecule microarray, 635 nm fluorescence (AID 1102); details: FGF10 binding, fluorescence 635 nm, higher = more signal
Fibroblast growth factor 10 (Homo sapiens), sequence (O15520 whole entry, looked up): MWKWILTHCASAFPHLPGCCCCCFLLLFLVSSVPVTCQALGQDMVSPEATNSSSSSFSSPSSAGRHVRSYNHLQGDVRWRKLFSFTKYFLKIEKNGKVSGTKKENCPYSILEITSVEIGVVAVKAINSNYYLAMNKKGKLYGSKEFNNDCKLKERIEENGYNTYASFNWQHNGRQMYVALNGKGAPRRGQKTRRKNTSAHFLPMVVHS

[6] = test system: glycogen synthase kinase-3 (GSK3A per assay name; protocol says GSK3B); assay: GSK3 binders on small-molecule microarrays, primary screen, biochemical, small-molecule microarray, 635 nm fluorescence, GSK3A (AID 1103); details: small-molecule microarray binding, fluorescence 635 nm; higher = more signal; also: the record names both GSK3A and GSK3B
[7] = molecular target: Epidermal growth factor receptor (Homo sapiens) (UniProt P00533); assay: EGFR binders on small-molecule microarrays, primary screen, biochemical, small-molecule microarray, 635 nm fluorescence (AID 1104); details: EGFR binding, higher = more signal;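 also: score merges 667 nm emission intensity with spot signal to noise over triplicate slides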
Epidermal growth factor receptor (Homo sapiens), sequence (P00533 whole entry, looked up): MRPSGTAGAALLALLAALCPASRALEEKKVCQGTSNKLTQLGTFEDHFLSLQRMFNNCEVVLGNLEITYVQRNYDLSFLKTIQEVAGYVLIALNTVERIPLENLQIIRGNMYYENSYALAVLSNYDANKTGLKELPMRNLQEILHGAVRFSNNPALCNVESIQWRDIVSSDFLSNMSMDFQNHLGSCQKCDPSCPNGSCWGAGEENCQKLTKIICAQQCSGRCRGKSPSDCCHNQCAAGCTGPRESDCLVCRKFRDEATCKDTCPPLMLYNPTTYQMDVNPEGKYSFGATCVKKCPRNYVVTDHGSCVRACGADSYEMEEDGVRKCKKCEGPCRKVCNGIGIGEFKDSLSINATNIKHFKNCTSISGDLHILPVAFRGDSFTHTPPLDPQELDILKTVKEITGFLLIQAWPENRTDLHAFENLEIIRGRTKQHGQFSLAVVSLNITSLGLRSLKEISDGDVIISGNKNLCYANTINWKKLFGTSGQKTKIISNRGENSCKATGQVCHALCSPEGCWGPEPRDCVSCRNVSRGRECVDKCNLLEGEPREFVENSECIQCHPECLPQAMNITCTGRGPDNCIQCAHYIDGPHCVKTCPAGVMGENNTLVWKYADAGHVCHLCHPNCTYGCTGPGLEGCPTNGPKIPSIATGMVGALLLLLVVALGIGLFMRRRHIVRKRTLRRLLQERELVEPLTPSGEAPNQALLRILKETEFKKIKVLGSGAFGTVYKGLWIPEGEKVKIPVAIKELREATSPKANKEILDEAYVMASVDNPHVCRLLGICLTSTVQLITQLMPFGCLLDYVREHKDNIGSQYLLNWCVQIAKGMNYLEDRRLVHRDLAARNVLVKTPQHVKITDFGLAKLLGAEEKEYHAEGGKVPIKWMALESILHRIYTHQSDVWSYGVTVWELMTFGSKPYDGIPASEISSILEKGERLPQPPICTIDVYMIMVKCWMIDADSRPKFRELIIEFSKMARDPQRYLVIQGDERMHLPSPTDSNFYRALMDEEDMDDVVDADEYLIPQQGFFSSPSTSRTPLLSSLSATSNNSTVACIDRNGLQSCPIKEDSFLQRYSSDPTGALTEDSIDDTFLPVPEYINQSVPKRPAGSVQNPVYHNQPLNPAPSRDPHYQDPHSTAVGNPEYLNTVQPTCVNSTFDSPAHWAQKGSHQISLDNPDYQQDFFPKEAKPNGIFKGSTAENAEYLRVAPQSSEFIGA

[8] = molecular target: Follistatin-related protein 3 (Homo sapiens) (UniProt O95633); assay: FSTL3 binders on small-molecule microarrays, primary screen, biochemical, small-molecule microarray, 635 nm fluorescence (AID 1105); details: FSTL3 binding, higher = more signal;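 also: score merges emission near 667 nm and signal to noise per printed spot across three slides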
Follistatin-related protein 3 (Homo sapiens), sequence (O95633 whole entry, looked up): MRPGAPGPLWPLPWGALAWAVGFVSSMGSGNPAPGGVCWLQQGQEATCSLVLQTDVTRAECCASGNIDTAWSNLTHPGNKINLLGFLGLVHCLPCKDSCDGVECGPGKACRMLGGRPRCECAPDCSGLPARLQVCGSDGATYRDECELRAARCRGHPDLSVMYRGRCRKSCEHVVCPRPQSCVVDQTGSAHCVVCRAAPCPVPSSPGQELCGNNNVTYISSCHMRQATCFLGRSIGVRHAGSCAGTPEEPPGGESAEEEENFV

[9] = molecular target: Dickkopf-related protein 1 (Homo sapiens) (UniProt O94907); assay: DKK1 binders on small-molecule microarrays, primary screen, biochemical, small-molecule microarray, 635 nm fluorescence scan (AID 1106); details: DKK1 binding, higher = more signal;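 also: score merges emission near 667 nm with signal to noise over three replicate slides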
Dickkopf-related protein 1 (Homo sapiens), sequence (O94907 whole entry, looked up): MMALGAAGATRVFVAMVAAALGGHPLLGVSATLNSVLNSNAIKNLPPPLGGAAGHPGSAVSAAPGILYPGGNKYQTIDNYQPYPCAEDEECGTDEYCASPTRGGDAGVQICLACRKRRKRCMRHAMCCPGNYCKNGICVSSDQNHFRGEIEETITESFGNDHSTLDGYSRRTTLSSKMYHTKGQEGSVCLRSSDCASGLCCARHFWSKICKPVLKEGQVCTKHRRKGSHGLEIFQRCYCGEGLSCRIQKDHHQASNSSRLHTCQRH

[10] = test system: Inhibin beta A chain (activin A); assay: INHBA (activin A) binders on microarrays, primary screen, biochemical, small-molecule microarray, 635 nm fluorescence scan (AID 1107); details: small-molecule microarray binding, higher = more signal;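 also: mouse activin A protein probed at 4.33 µg/mL on printed slides; score merges bound-protein fluorescence near 667 nm with spot signal-to-noise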
[11] = test system: Human papillomavirus type 1a protein E7 (residues 44-93); assay: HPV1a E7 fragment binders on microarrays, primary screen, biochemical, small-molecule microarray, residues 44-93, 635 nm fluorescence (AID 1108); details: small-molecule microarray binding, fluorescence 635 nm; higher = more signal;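 also: E7 fragment applied at 1 µg/mL in TBST for 1 h at 4 C; score combines spot fluorescence with its signal to noise ratio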
[12] = modulators of HCV replicon luciferase signal, primary screen, HCV replication inhibitor project, Huh7 cells, luciferase reporter (AID 1109); details: 48 h, higher = more signal;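 also: huh7 hepatoma cells harbouring a luciferase neomycin HCV replicon reporter; luciferase luminescence as measure of HCV replicon replication; test concentration not given here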
[13] = molecular target: Left-right determination factor 2 (Homo sapiens) (UniProt O00292); assay: LEFTY2 binders on small-molecule microarrays, primary screen, biochemical, small-molecule microarray, 635 nm fluorescence scan (AID 1110); details: LEFTY2 binding, higher = more signal
Left-right determination factor 2 (Homo sapiens), sequence (O00292 whole entry, looked up): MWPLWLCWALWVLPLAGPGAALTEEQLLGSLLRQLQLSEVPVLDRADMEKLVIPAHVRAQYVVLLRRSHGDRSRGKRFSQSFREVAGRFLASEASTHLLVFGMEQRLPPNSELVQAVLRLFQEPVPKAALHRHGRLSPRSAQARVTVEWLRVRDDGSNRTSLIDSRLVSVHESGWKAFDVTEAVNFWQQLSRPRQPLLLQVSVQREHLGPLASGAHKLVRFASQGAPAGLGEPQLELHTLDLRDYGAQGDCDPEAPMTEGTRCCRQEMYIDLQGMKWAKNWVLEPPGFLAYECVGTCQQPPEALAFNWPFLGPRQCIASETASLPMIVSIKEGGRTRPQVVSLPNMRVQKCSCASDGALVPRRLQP

[14] = molecular target: Calmodulin-1 (Homo sapiens) (UniProt P0DP23); assay: CALM1 binders on microarrays, EGTA buffer, profiling panel, biochemical, small-molecule microarray, Cy5-labelled CALM1 (AID 1111); details: Cy5-CALM1 binding fluorescence, higher = more signal;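 also: labelled calmodulin applied in Tris saline Tween buffer holding calcium plus EGTA and DTT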
[15] = molecular target: Calmodulin-1 (Homo sapiens) (UniProt P0DP23); assay: calcium-bound CALM1 binders on microarrays, profiling panel, artefact control for SMM control-protein annotation, biochemical, small-molecule microarray, Cy5-labelled CALM1, plus calcium (AID 1112); details: Cy5-CALM1 binding fluorescence, higher = more signal;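 also: score merges spot fluorescence with signal to noise from triplicate slides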
[16] = small-molecule microarray binders of probe aWnt5a, primary screen, biochemical, biotinylated probe, 635/667 nm fluorescence (AID 1113); details: higher = more signal;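 also: score merges 667 nm fluorescence intensity with signal-to-noise per printed feature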
[17] = small-molecule microarray binders of probe aShh, primary screen, biochemical, biotinylated probe, 635/667 nm fluorescence (AID 1114); details: higher = more signal;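 also: probe is biotin-labelled aShh protein from a stem cell growth factor screen; measures binding of labelled protein to compounds printed on the slide; score merges feature fluorescence at 667 nm with signal-to-noise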
[18] = small-molecule microarray binders of probe aNog, primary screen, biochemical, biotinylated probe, 635/667 nm fluorescence (AID 1115); details: higher = more signal;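 also: probe is biotinylated aNog protein used at 0.15 µg/mL for 1 h at 4 C; z-score combines 667 nm fluorescence of each spot with its signal to noise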
[19] = molecular target: Torsin-1A-interacting protein 1 (Homo sapiens) (UniProt Q5JTV8); assay: LAP1 binders from COS7 cell lysate, primary screen, small-molecule microarray, 635/667 nm fluorescence (AID 1116); details: COS7-hLAP1 lysate binding, 635 nm fluorescence, higher = more signal
Torsin-1A-interacting protein 1 (Homo sapiens), sequence (Q5JTV8 whole entry, looked up): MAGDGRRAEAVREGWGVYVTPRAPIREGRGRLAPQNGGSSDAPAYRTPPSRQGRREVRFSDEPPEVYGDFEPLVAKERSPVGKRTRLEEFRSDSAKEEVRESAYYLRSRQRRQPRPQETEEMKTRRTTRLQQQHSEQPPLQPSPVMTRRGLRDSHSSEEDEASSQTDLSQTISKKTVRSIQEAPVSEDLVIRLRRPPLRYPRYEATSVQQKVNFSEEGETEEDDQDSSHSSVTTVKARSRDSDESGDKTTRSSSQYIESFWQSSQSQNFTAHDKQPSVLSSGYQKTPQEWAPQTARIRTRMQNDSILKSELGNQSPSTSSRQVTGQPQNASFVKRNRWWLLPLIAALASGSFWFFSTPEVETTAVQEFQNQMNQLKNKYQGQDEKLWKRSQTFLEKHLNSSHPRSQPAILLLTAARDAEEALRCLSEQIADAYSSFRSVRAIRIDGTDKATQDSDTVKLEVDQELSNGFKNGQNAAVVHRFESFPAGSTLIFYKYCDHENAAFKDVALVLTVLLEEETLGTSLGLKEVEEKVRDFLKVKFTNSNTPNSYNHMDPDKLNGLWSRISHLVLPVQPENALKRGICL

[20] = molecular target: Alpha-bungarotoxin (Bungarus multicinctus) (UniProt P60615); assay: alpha-bungarotoxin binders on microarray, profiling panel, artefact control for SMM control protein annotation, biochemical, small-molecule microarray, Alexa647 label, 635/667 nm fluorescence (AID 1117); details: alpha-BTX-A647 binding fluorescence, higher = more signal
Alpha-bungarotoxin (Bungarus multicinctus), sequence (P60615 whole entry, looked up): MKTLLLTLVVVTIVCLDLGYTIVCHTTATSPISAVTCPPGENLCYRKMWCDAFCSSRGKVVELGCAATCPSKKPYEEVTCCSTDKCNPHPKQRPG

| SMILES | composite z-score [1] | composite z-score [2] | composite z-score [3] | z-score [4] | composite z-score [5] | composite z-score [6] | composite z-score [7] | composite z-score [8] | composite z-score [9] | composite z-score [10] | composite z-score [11] | z-score [12] | composite z-score [13] | composite z-score [14] | composite z-score [15] | composite z-score [16] | composite z-score [17] | composite z-score [18] | composite z-score [19] | composite z-score [20] |
| --- | --- | --- | --- | --- | --- | --- | --- | --- | --- | --- | --- | --- | --- | --- | --- | --- | --- | --- | --- | --- |
| O=C1NC(=O)C2C1C=CC(C(O)c1ccc(B(O)O)cc1)N2Nc1ccc(Cl)cc1Cl (stereo not given) | 0.46 | 0.704 | 0.326 | 0.379 (inactive) | 0.0671 | -0.0838 | -0.174 | 0.317 | -0.414 | 0.948 | -0.181 | -0.693 | -0.401 | 0.524 | 0.0583 | -0.0721 | -0.181 | 0.682 | 0.392 | 0.869 |
| C=CCC(OC(C)=O)[C@@H]1[C@@H](N(Cc2cccc3ccccc23)C(=O)Cc2ccc(OC)cc2)c2cc(OCCCO)ccc2N1C(=O)c1ccc2ccccc2c1 (stereo not given in full) | 0.0596 | 0.0644 | 0.256 | -1.68 (inactive) | 0.045 | -0.344 | 0.0359 | 0.627 | 0.234 | 1.35 | 0.233 | -0.922 | 0.139 | 0.468 | -0.385 | -0.0398 | 0.138 | -0.23 | 0.119 | 0.337 |
| COC(=O)[C@H](Cc1ccc(O)cc1)N[C@@H](/C=C/C1CC1)[C@H](O)Cc1ccccc1 | -0.61 | -0.29 | -0.33 | 1.29 (inactive) | 0.357 | -0.444 | -0.074 | -0.119 | 0.14 | -0.322 | -0.367 | -1.06 | -0.0158 | -0.851 | -0.929 | -0.15 | -0.214 | -0.321 | 0.108 | -0.22 |
| C=C(CCCC)/C(=C/C[C@@H](OC(C)=O)c1ccc(CO)o1)c1cnc2ccccc2c1 | 1.08 | -0.282 | -0.428 | 0.179 (inactive) | 1.46 | 1.3 | 0.533 | 1.4 | 0.768 | 1.05 | 1.42 | -0.756 | 0.735 | 0.626 | -0.764 | -0.0704 | 0.147 | -0.0719 | 1.69 | 1.15 |
| O=C(O)[C@H](Cc1ccccc1)n1cc(C2(O)CCCCC2)nn1 | -0.0685 | -0.201 | -0.518 | -0.358 (inactive) | 0.193 | 0.938 | 0.213 | 0.343 | 0.196 | -0.0247 | 0.792 | -0.96 | 0.678 | -0.259 | -0.691 | -0.263 | 0.527 | -0.0899 | 0.281 | 0.0396 |
| Cc1ccccc1C(O)C1C=CC2C(=O)N(c3ccccc3)C(=O)C2N1Nc1ccccc1 (stereo not given) | 1.37 | 1.01 | 1.25 | -0.00177 (inactive) | 0.96 | 0.65 | 0.0981 | 1.17 | 0.0843 | 1.45 | 0.0932 | 1.31 | 0.256 | 2.12 | 0.585 | 0.0437 | 0.108 | 0.189 | 1.54 | 1.1 |

— PubChem BioAssay
